Reference: PubChem BioAssay (NCATS)
Results filed as inconclusive are left out. Values without a mark were called inactive. The call rests on the fitted dose curve; in most records, active means well fitted activation curve with a large enough effect; inconclusive means small, poorly fitted or top-dose-only effect; inactive means flat fitted curve, though single readings scatter. Where a SMILES comes first, the peptide text is derived from it. The star is where a group is joined. βNA = c1ccc2cc(N*)ccc2c1; Cbz = O=C(OCc1ccccc1)*

Test: Primary redox qHTS assay for identification of artifact compounds. (AID 1845223)
Settings: Amplex Red/HRP redox cycling with DTT, fluorescence; series mostly up to 53.8 µM; redox activity (% of DA3003): at the top concentration
Excerpt: PI: Alexander Tropsha Ph.D.
UNC Eshelman School of Pharmacy
University of North Carolina, Chapel Hill, North Carolina
Hits from high-throughput screening (HTS) of chemical libraries are often false positives due to their interference with the assay detection technology. In response to this problem, we generated the largest publicly available library of chemical liabilities and developed a free webtool to predict HTS artifacts, both of which are described herein. More specifically, we generated, curated, and integrated HTS datasets for thiol reactivity, redox activity, and luciferase (firefly and nano) activity. Using these curated datasets, we developed and validated several Quantitative Structure-Interference Relationship (QSIR) models to predict nuisance behavior. […] These models were employed for virtual profiling of the National Center for Advancing Translational Science's (NCATS) in-house library, and 256 compounds for each assay were selected for the experimental validation of nuisance behavior. The BA for these external predictions ranged from 58 to 78% for compounds within the applicability domains of the models. […] The models developed in this study, along with aggregation models previously developed by our group (SCAM Detective) were implemented in "Liability Predictor," an online tool which may be used as part of chemical library design or for triaging HTS hits. Both the models and the curated datasets are publicly available at https://liability.mml.unc.edu/.
SEQUENCE No. (e.g., 1, 2, 3, etc.); […] (e.g., Cells, Incubation, Reagent, etc.); VALUE; DESCRIPTION.
1; Reagent; 3 uL; Amplex Red and HRP mixture.
2; Compounds and control; 16 nL; Kalypsis pin tool (Wako USA) equipped with a 1536-well pin head. […]
6; Detection; Fluorescence, ViewLux microplate reader, 525 nm excitation, 598 nm emission.
NOTES (numbers refer to Sequence numbers above)
1. 3 uL of a mixture containing Amplex Red (25 uM final concentration) and horseradish peroxidase (HRP; 250 mU/mL final concentration) in assay buffer (HBSS) was dispensed into all wells of a 1536-well assay plate (solid-bottom black plate; Greiner Bio One, Monroe, NC).
2. A Wako Pin-tool (Wako Automation, Richmond, VA) was used to transfer 16 nL of compounds (consisting of 7-plates in qHTS format, final concentration range 18.3 nM to 114 uM) or control DA3003 (final concentration range 1.22 nM to 40 uM).
3. 15 min. incubation at room temperature protected from light.
4. 1 uL of DTT (prepared fresh; final concentration 250 uM) was dispensed for a final assay volume of 4 uL.
5. Plates were centrifuged (121xg, 15 seconds) and incubated for 30 minutes at room temperature protected from light.
6. Samples were read for fluorescence (Ex/Em = 525(20)/598(25) nm) on a ViewLux CCD imager (PerkinElmer). Data were normalized to DMSO (0% activity) and DA3003 (10 uM final concentration; 100% activity) and the resulting percent inhibition data were fitted to a 4-parameter Hill equation using NCATS in-house software.

Row | SMILES | redox activity (% of DA3003)
1 | CCCCCOC(=O)Nc1nc(=O)n(C2O[C@H](C)[C@@H](O)[C@H]2O)cc1F (stereo not given in full) | -1.21%
2 | COC(=O)c1ccccc1O[C@@H]1O[C@H](CO[C@@H]2OC[C@@H](O)[C@H](O)[C@H]2O)[C@@H](O)[C@H](O)[C@H]1O | 4.71% [at 25.6 µM]
3 | CC1(O)CC(O)C2C(C(=O)O)=COC(OC3OC(CO)C(O)C(O)C3OC(=O)/C=C/c3ccc(O)cc3)C21 (stereo not given) | -0.461% [at 25.6 µM]
4 | CC(C)=CCC[C@](C)(O[C@@H]1O[C@H](CO[C@@H]2O[C@@H](CO)[C@H](O)[C@H]2O[C@@H]2OC[C@@H](O)[C@H](O)[C@H]2O)[C@@H](O)[C@H](O)[C@H]1O)[C@H]1CC[C@]2(C)[C@@H]1[C@H](O)CC1[C@@]3(C)CC[C@H](O[C@@H]4O[C@H](CO)[C@@H](O)[C@H](O)[C@H]4O[C@@H]4O[C@H](CO)[C@@H](O)[C@H](O)[C@H]4O)C(C)(C)C3CC[C@]12C (stereo not given in full) | -2.65% [at 11.5 µM]
5 | C=C(C)C1Cc2c(ccc3c2OCC(c2ccc(O)cc2O)C3)O1 (stereo not given) | 19.5%
6 | CC1(C)CC[C@]2(C(=O)O)CC[C@]3(C)C(=CCC4[C@@]5(C)C[C@@H](O)[C@H](O)[C@@](C)(CO)C5CC[C@]43C)C2C1 (stereo not given in full) | 4.92% [at 25.6 µM]
7 | CC(C)CC(=O)OC[C@@]1(O)C[C@@]23CC[C@H]4[C@@](C)(CCC[C@@]4(C)C(=O)O)[C@@H]2CC[C@@H]1C3 | 23.5% [at 25.6 µM]
8 | COc1cc(/C=C/c2ccccc2)c(C(=O)O)c(O)c1CC=C(C)C | 16.6%
9 | CC(CC12CCCN1C(=O)C1CCCN1C2=O)OC(N)=O (stereo not given) | -17.4%
10 | COc1cc(O)c2c(c1Cl)CC(C)OC2=O (stereo not given) | -10.1%
11 | CC1(C)CC[C@]2(C(=O)O)CC[C@]3(C)C(=CCC4[C@@]5(C)C[C@H](O)[C@H](O[C@@H]6O[C@H](CO)[C@@H](O)[C@H](O)[C@H]6O)[C@@](C)(CO)C5[C@H](O)C[C@]43C)[C@@H]2C1 (stereo not given in full) | 7.83% [at 25.6 µM]
12 | O=C(CC1CC(c2ccc(F)cc2F)=NO1)N1CCOCC1 (stereo not given) | -1.18%
13 | C[C@H](O)C(O)(C(=O)OCc1ccccc1NC(=O)CCC(N)C(=O)O)[C@H](C)O (stereo not given in full) | -14.5% [at 25.6 µM]
14 | C/C(=C\CC[C@H](CO)[C@@H]1CC[C@]2(C)C3=C(CC[C@@]12C)[C@@]1(C)CCC(=O)C(C)(C)C1CC3)C(=O)O (stereo not given in full) | -0.439% [at 25.6 µM]
15 | COc1ccc(Oc2c(Cl)cnn(C3c4ccccc4-c4ccccc43)c2=O)cc1 | -3.03%
16 | C/C=C1/[C@H](O[C@@H]2O[C@H](CO)[C@@H](O)[C@H](O)[C@H]2O)OC=C2C(=O)O[C@@H]3C[C@@H](C(C)CO)[C@H](COC(=O)C[C@H]21)[C@H]3C (stereo not given in full) | -0.449% [at 25.6 µM]
17 | CC1=C2CC(C)(C)CC2C(O)C2=C(C1)C(=O)OC2O (stereo not given) | -5.99%
18 | COc1cc2nc(=NC(=O)c3cccnc3)n3c(c2cc1OC)NCC3 | -0.256%
19 | CC(=O)c1ccc(O[C@@H]2O[C@H](CO[C@@H]3OC[C@@H](O)[C@H](O)[C@H]3O)[C@@H](O)[C@H](O)[C@H]2O)cc1 | -0.16% [at 25.6 µM]
20 | CC(C)CC(NC(=O)OCc1ccccc1)C(=O)NC(CC(C)C)C(=O)NC(CCC(=O)O)C(=O)Nc1ccc2ccccc2c1 (stereo not drawn) (Cbz-Leu-Leu-Glu-βNA; configuration not given here) | 6.14%

Row | SMILES | redox activity (% of DA3003)
21 | CCOC(=O)CSc1nc2c(sc3ccccc32)c(=O)n1CCCN1CCCC1 | 3.07%
22 | C[C@@]1(O)[C@H](O)[C@@H](CO)O[C@H]1n1cnc2c(=O)[nH]c(N)nc21 | -3.81%
23 | CC(C)CC[C@@H](O)[C@](C)(O)[C@H]1CC[C@@]2(O)C3=CC(=O)[C@@H]4C[C@@H](O)[C@@H](O)C[C@]4(C)[C@H]3CC[C@]12C | 9.7%
24 | C[C@@H]1O[C@@H](O[C@H]2[C@@H]3C=CO[C@@H](O[C@@H]4O[C@H](CO)[C@@H](O)[C@H](O)[C@H]4O)[C@@H]3[C@@]3(CO)O[C@@H]23)[C@H](O)[C@H](OC(=O)/C=C/c2ccc(O)c(O)c2)[C@H]1O | -4.14% [at 25.6 µM]
25 | O=C(Nc1ccc(N2CCC(C(=O)N3CCOCC3)CC2)cc1)c1cnc(Oc2ccccc2)nc1 | -0.423%
26 | CC1(C)CCC[C@]2(C)C1CC=C(CO)[C@H]2CC/C(=C/CO)CO (stereo not given in full) | -10.6%
27 | O=C(O)CC1(O)C(=O)Nc2ccccc21 (stereo not given) | -6.4% [at 85.7 µM]
28 | CN1CCN(C2=Nc3ccccc3Nc3ccc(O)cc32)CC1 | -7.03%
29 | C/C(=C/CO)CC[C@H]1[C@]2(C)C[C@H](O)CC(C)(C)[C@H]2CC[C@]1(C)O | -15.7%
30 | C[C@H]1[C@H](C)CC[C@]2(C(=O)O)CC[C@]3(C)C(=CCC4[C@@]5(C)C[C@@H](O)[C@H](O)C(C)(C)C5CC[C@]43C)[C@H]12 (stereo not given in full) | -12% [at 25.6 µM]
31 | CN1CCCC1Cc1c[nH]c2ccc(CCS(=O)(=O)c3ccccc3)cc12 (stereo not given) | -3.62%
32 | C[C@@H]1O[C@@H](OC[C@H]2O[C@@H](OCc3ccccc3)[C@H](O)[C@@H](O)[C@@H]2O)[C@H](O)[C@H](O)[C@H]1O | -16.1% [at 25.6 µM]
33 | O=C(O)C1(c2ccc(-c3ccc(Cl)c(Cl)c3)c(F)c2)CC1 | 9.94%
34 | CC1C2=CC(=O)OC2(O)CC2C1C(O)CC1C(C)(CO)CCCC21C (stereo not given) | -12.3%
35 | CC(=O)OCC1OC(O[C@H]2CC[C@@]3(C)C(CC[C@]4(C)C3CC=C3[C@@H]5CC(C)(C)CC[C@]5(C(=O)O)CC[C@]34C)[C@]2(C)CO)C(O)C(O)C1OC1OC(C)C(O)C(OC2OCC(O)C(O)C2O)C1O (stereo not given in full) | -4.45% [at 11.5 µM]
36 | C[C@@H]1CC[C@]2(C(=O)O)CC[C@]3(C)C(=CCC4[C@@]5(C)C[C@@H](O)[C@@H](O)C(C)(C)C5CC[C@]43C)C2[C@]1(C)O (stereo not given in full) | 6.83% [at 25.6 µM]
37 | N#Cc1cccc(-c2nc(-c3cccnc3)no2)c1 | -1.55% [at 25.6 µM]
38 | C=CC(C)(O)CC/C=C(\C)C(=O)O[C@@H]1[C@@H](O)[C@H](OC(C)(C=C)CC/C=C(\C)C(=O)O[C@@H]2O[C@H](CO)[C@@H](O)[C@H](O)[C@H]2O)O[C@H](CO)[C@H]1OC(=O)/C(C)=C/CCC(C)(O)C=C (stereo not given in full) | -5.92% [at 11.5 µM]
39 | Cc1ccccc1NC(=O)Nc1ccc(CN2C(=O)N([C@@H](CC(C)C)C(=O)N[C@@H](CC(=O)O)c3ccccc3)C(=O)C2(C)C)cc1 | 14.9%
40 | COc1ccc(/C=C/C(=O)N2CCCC2)cc1 | 18.4%
